# CHRM1 antagonist: antagonists of human M1 muscarinic receptor; CHO-K1 hM1, Fluo-8 calcium fluorescence, ACh EC80 antagonist; inhibition, % at 3 µM; 360,000 compounds, 1.3% hits; AID 588852;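 active = percent inhibition above its own plate's cutoff, namely the mean of that plate's compound wells plus 3 SD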;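 also: peak over basal fluorescence ratio during 140 s after agonist addition; 0% = ACh EC80 plus DMSO and 100% = DMSO alone without agonist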
# Target sequence (P11229 whole entry, looked up): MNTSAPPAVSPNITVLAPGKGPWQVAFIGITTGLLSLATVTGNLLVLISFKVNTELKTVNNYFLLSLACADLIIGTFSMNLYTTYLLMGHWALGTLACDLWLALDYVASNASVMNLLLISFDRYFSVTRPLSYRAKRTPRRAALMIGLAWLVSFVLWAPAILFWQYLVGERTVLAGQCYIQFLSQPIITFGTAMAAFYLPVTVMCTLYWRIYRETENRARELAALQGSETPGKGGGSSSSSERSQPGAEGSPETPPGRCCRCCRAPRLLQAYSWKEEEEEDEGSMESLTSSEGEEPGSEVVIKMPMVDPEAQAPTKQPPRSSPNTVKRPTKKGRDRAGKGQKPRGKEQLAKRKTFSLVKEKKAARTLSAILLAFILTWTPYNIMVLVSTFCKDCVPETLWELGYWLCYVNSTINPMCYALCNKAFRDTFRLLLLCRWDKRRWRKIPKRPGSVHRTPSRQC
# M1 PAM parental: M1 PAM counterscreen hit in parental CHO-K1 cells; ATP EC20, Fluo-8 calcium fluorescence; 0% at ATP EC20, 100% at ATP max; activation, % at 3 µM; 360,000 compounds, 0.02% hits;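 active = activation above the run cutoff, the mean activation of all test compounds plus 3 SD, cut at about 40% in these data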;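 also: peak over basal fluorescence ratio in a 140 s read after ATP addition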
# CHRM1 PAM: potentiates human M1 receptor response to acetylcholine; P11229; CHO-K1 hM1, Fluo-8 calcium fluorescence, ACh EC20; 0% = ACh EC20, 100% = maximal ACh; activation, % at 3 µM; 360,000 compounds, 0.088% hits; in the data active = activation above about 19%, passing the limit was not always enough
# M1 ag parental: counter-screen for M1 agonists: effect in parental CHO-K1 cells; Fluo-8 calcium fluorescence; scaled to maximal ATP response, vehicle zero; activation, % at 3 µM; 360,000 compounds, 0.48% hits; in the data active = activation above about 15%;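 also: untransfected CHO-K1 host cells lacking M1 receptor as counterscreen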
# CHRM1 agonist: agonists of human M1 muscarinic receptor; activation, % at 3 µM; P11229; 360,000 compounds, 0.33% hits; CHO-K1 hM1, Fluo-8 calcium fluorescence, agonist mode; 0% DMSO, 100% acetylcholine EC100;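 active = activation above the run's mean compound activation plus 3 SD, cut at about 16% in these data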;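 also: peak over basal fluorescence ratio within a 140 s kinetic read after compound addition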
# CHO-K1 Ca antag: nonselective inhibitor or artifact in parental CHO-K1 cells. ATP-induced calcium, Fluo-8 fluorescence. inhibition, % at 3 µM. 360,000 compounds, 0.6% hits;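 active = inhibition above a per-plate cutoff, the plate's mean sample inhibition plus 3 SD, cut at about 24% in these data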;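 also: 0% = DMSO plus EC80 ATP and 100% = DMSO alone without ATP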
# An asterisk follows results filed as active. An excerpt weighted towards active compounds, which were near 2.3% of everything screened.
SMILES,CHRM1 antagonist,M1 PAM parental,CHRM1 PAM,M1 ag parental,CHRM1 agonist,CHO-K1 Ca antag
CCOc1ccc(NC(=O)c2ccccc2CO)cc1,-6,-7,3,0,-6,30*
CC(=O)N1CCCC(C)(C(=O)Nc2ccc3oc(C)nc3c2)C1 (stereo unspecified),-10,-14,8,0,-2,27*
CCOC(=O)N1CCN(C2OC(=O)c3ccccc32)CC1 (stereo unspecified),-19,-1,2,0,25*,-3
COc1ccc(S(=O)(=O)Nc2ccc(Cc3ccncc3)cc2)cc1OC,2,-10,-4,12,-7,11
CCOC(=O)C1CCCN(C(=O)Cc2ccc(OC)c(OC)c2)C1 (stereo unspecified),-7,8,2,0,14,-7
O=C(O)c1ccccc1C(=O)Nc1ccc(Br)c(C(F)(F)F)c1,2,6,4,1,-3,-4
Cc1ccc(S(=O)(=O)c2nc(S(C)(=O)=O)sc2N2CCC3(CC2)OCCO3)cc1,-7,9,6,2,-3,-13
CCOC(=O)CSc1ccc2nnc(-c3ccccc3)n2n1,-4,-11,4,1,-3,26*
CN(C)c1ccc(/C=C(/C(=O)c2ccc(Cl)cc2Cl)n2cncn2)cc1,8,12,-2,18*,15,8
CC(Sc1nc(N)cc(=O)[nH]1)C(=O)Nc1sc2c(c1C#N)CCCC2 (stereo unspecified),24,-16,-17,1,-6,30*
CCC1CCCCN1S(=O)(=O)c1ccc(S(=O)(=O)N(Cc2cccs2)C2CC2)cc1 (stereo unspecified),63*,5,-36,2,-10,-10
COc1ccc(N2C(=O)CCC(C(=O)NCCN3CCOCC3)C2c2ccc(OC)c(OC)c2)cc1 (stereo unspecified),22*,-6,-4,0,-2,3
Cc1ccccc1Oc1ccc2c(c1)[C@@H]1C[C@H](N(C)C(=O)c3cccnc3)[C@H]([C@H](C)O)C(=O)N1CC2,-19,-11,8,0,0,33*
CC(C)N(CC#CCC(O)(c1ccccc1)c1ccccc1)CCO,28,-6,-28,-1,-13,7
CCN(CC)c1ccc(/C=C/c2cc(-c3ccccc3)c3ccccc3n2)cc1,36*,-2,-2,9,18*,11
C=CCC[C@@H](Cc1ccc(F)cc1)C(=O)OC[C@@H](NC(=O)[C@@H](CC=C)CC(=O)N[C@H](CO)Cc1ccccc1)C(C)(C)C,13,12,-8,0,-7,-10
CCC(=O)NCCc1nc2cc(NC(=O)c3ccccc3Cl)ccc2n1C,-24,5,30*,1,3,-10
COCCNc1nc(Nc2ccc(C#N)cc2)c2sccc2n1,-8,23,-3,5,-4,-12
CCOC(=O)c1[nH]c(C)c(CN(C(C)=O)c2ccc(OCC)cc2)c1C,26*,24,-29,1,-14,-6
CC1=C(C(=O)N2CCOCC2)C(c2ccc(Cl)cc2)NC(=S)N1 (stereo unspecified),-3,14,11,20*,-7,7
O=C1CC(Sc2nnc(-c3ccccc3)o2)C(=O)N1c1ccccc1 (stereo unspecified),-15,8,11,1,1,4
O=C(COC(=O)C1(c2ccccc2)CCCC1)N1CCNC1=O,-12,10,3,1,-6,-8
CCOC(=O)C1(Cc2ccccc2)C(=O)N(CCCN(C)C)c2ccccc21 (stereo unspecified),28,3,-15,0,-9,1
Cc1cc[n+](CC(=O)c2cc3ccccc3oc2=O)cc1,59*,17,-23,0,-8,-3
CCC(=O)Nc1cccc(NC(=S)NC(=O)Cc2ccccc2)c1,20,-6,-11,1,0,5
Cc1ccc2[nH]cc(CCNC(=O)C3CCCO3)c2c1 (stereo unspecified),-23,2,12,1,-2,-7
CCc1cc(C(=O)Nc2cc(S(=O)(=O)N(CC)CC)ccc2N2CCN(C)CC2)sc1C,-3,-12,2,0,-7,-6
Cc1ccccc1NS(=O)(=O)c1ccc2c(c1)n(C)c(=O)n2C,1,4,7,15*,-4,9
CCC(C(=O)NC(C)(C)C)N(Cc1ccc(OC)cc1)C(=O)c1snc(C(N)=O)c1N (stereo unspecified),-12,6,4,2,-5,-12

# Screening data from PubChem.
